Screens as filed in PubChem BioAssay.
JMJD2A Tudor inh: qHTS Assay for Inhibitors of JMJD2A-Tudor Domain; Lysine-specific demethylase 4A (Homo sapiens), O75164; AlphaScreen JMJD2A-Tudor / H3K4me3 peptide binding; Potency, µM (doses to about 114 µM), actives largely listed as inhibitors; hit rate 4.4% among 390,000; AID 504339, 2011; note: nearly all actives have a fitted effect of over 50% in size
PLK1 PBD block: qHTS for Inhibitors of PLK1-PDB (polo-like kinase 1 - polo-box domain): Primary Screen | Plk1 PBD binding of FITC phosphopeptide, fluorescence polarization | hit rate 2.8% among 360,000 | Potency, µM, most hits filed as inhibitors | AID 720504, 2013; note: series mostly up to about 57 µM; nearly all actives have a fitted effect of over 65% in size
Sfp inh: qHTS Assay for Inhibitors of Bacillus subtilis Sfp phosphopantetheinyl transferase (PPTase); Potency, µM, actives largely listed as inhibitors; Biochemical Sfp PPTase activity, qHTS; AID 1490, 2009; hit rate 3.5% among 310,000;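 note: the enzyme is Sfp with the accession as filed and its product quenches rhodamine fluorescence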
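Fluorescence-quenching assay: 15 nM Sfp-PPTase preincubated 15 min at room temperature with compound, then 5 uM rhodamine-CoA and 12.5 uM BHQ-2-labelled YbbR peptide added. Fluorescence (ex 525/em 598 nm) read at start and after 30 min; difference gives rate.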
BAZ2B block: qHTS Assay for Inhibitors of BAZ2B. Bromodomain adjacent to zinc finger domain protein 2B (Homo sapiens), Q9UIF8. AlphaScreen BAZ2B-H3K14Ac peptide displacement. Potency, µM (series often up to 114 µM), most hits filed as inhibitors. hit rate 4.4% among 360,000. AID 504333, 2011; note: nearly all actives have a fitted effect of over 60% in size
Target sequence (Q9UIF8 whole entry, looked up, the tested form may be a part): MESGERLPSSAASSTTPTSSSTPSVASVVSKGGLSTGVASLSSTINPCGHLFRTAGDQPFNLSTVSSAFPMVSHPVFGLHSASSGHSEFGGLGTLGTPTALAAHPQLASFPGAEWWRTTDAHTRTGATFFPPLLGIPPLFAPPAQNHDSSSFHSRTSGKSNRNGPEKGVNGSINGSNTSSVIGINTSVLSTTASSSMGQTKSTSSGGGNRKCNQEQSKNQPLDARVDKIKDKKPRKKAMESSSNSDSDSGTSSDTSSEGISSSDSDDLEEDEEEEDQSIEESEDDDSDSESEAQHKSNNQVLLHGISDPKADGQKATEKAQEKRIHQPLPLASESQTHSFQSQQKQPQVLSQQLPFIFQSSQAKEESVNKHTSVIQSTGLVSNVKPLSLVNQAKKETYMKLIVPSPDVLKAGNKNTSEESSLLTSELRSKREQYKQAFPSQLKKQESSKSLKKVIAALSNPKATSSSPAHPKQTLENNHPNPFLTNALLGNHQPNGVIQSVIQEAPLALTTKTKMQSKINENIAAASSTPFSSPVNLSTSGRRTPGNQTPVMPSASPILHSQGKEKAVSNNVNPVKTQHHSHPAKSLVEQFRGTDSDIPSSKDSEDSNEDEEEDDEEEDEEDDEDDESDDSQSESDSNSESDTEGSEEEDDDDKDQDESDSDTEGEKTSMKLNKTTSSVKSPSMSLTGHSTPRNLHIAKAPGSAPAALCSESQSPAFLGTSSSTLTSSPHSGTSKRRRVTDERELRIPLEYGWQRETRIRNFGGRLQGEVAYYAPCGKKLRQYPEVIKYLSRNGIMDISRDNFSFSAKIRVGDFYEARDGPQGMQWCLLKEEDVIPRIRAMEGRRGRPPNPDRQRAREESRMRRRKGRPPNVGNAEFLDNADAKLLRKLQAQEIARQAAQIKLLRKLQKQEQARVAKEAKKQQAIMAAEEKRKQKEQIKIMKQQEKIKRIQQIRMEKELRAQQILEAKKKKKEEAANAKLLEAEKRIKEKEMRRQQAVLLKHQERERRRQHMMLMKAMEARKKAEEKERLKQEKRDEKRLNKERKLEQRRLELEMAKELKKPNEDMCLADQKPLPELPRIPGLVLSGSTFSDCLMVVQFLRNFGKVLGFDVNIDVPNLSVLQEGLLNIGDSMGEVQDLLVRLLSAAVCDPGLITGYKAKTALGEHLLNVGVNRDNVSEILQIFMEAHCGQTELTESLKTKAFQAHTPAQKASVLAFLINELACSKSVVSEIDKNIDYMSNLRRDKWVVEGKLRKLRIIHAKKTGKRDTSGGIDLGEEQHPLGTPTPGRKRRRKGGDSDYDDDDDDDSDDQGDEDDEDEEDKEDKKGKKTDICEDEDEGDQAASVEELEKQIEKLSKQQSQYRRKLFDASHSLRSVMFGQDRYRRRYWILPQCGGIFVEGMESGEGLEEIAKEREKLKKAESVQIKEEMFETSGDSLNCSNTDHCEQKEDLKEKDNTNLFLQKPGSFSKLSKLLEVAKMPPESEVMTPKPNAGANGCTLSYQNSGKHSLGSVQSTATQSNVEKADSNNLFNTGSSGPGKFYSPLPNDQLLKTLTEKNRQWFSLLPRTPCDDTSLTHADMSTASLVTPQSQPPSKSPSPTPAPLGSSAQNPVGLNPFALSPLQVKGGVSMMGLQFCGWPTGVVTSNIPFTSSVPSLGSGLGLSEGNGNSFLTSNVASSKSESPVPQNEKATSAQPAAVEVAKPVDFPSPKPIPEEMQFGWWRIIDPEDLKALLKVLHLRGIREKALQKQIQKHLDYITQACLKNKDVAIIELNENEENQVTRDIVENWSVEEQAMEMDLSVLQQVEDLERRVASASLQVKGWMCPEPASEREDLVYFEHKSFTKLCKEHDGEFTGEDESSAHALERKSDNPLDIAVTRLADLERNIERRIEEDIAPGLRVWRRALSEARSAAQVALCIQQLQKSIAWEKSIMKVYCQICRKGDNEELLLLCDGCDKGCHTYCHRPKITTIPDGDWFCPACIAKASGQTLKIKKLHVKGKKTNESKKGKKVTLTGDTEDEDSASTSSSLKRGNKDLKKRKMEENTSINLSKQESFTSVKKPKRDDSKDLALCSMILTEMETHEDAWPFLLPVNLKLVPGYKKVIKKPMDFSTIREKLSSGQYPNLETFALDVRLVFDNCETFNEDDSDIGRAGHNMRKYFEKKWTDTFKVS
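AlphaScreen displacement: compounds (up to 110uM) incubated 30 min at room temperature with a preformed 50 nM BAZ2B/50 nM biotinylated H3K14Ac peptide complex in PBS pH 7.4 with Tween-20. Donor and acceptor beads at 10 ug/mL final added, 20 min light-protected before reading.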
HP1b chromo inh: HTS for Inhibitors of HP1-beta Chromodomain Interactions with Methylated Histone Tails. AlphaScreen HP1-beta / biotin-H3K9me3 peptide binding. Potency, µM (titrated, usually from 114 µM), hits mostly inhibitors. hit rate 0.56% among 390,000. AID 540317, 2011; note: nearly all actives have a fitted effect of over 70% in size
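AlphaScreen: HP1-beta (50 nM) preformed 30 min with biotin-H3(1-18)K9me3 peptide (50 nM) in PBS pH 7.4, 0.01% Tween-20. Compound added for 30 min at RT, then streptavidin donor/nickel chelate acceptor beads (10 ug/mL) for 30 min.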
G9a inh: qHTS Assay for Inhibitors of Histone Lysine Methyltransferase G9a; Histone-lysine N-methyltransferase EHMT2 (Homo sapiens), Q96KQ7; G9a H3K9 monomethylation, AlphaScreen, 2 h; Potency, µM (titrated, usually from 102 µM), most hits filed as inhibitors; hit rate 8.8% among 350,000; note: nearly all actives have a fitted effect of over 75% in size
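G9a (20 nM) preincubated 15 min RT with compounds, then 500 nM biotinylated H3K9 peptide and 20 uM SAM added; 2 h RT reaction. Monomethyl-H3K9 product detected by AlphaScreen with anti-H3K9me1 antibody, streptavidin donor and anti-rabbit IgG acceptor beads.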
Of the large screens only hits and unclear results are named; the others gave an inactive call; ! = a repeat was not active. The list is not random: actives were taken first. Their share in the collection is about 12%. Calls come from the whole dose curve; as a rule, active = well fitted curve in the direction sought with a large enough effect; inconclusive = small, poorly fitted or top-dose-only effect, or another doubt; inactive = no such curve, though single readings can be large; an effect the other way counts as inactive or inconclusive.

Cc1ccc(C)c(NC(=O)CSc2ccc(-c3ccco3)nn2)c1	Sfp inh 14µM
O=C(N/N=C\c1ccc(CNS(=O)(=O)c2ccccc2)o1)C(=O)Nc1ccc(F)cc1	none
O=C(N/N=C/c1cc2c(cc1Br)OCO2)c1ccccn1	none
C[n+]1ccccc1/C=N/O	JMJD2A Tudor inh 35µM!
c1ccc2c(c1)OCC(c1nn3c(Cn4nnc5ccccc54)nnc3s1)O2 (stereo not given)	JMJD2A Tudor inh inconclusive, PLK1 PBD block 23.8µM, Sfp inh 2.51µM, BAZ2B block 50.1µM, HP1b chromo inh inconclusive, G9a inh 5.01µM
CS(=O)(=O)N1CCc2cc(-c3csc(NC(=O)Cc4ccccc4)n3)ccc21	G9a inh 14.1µM
O=C(CN1C(=O)c2cccc([N+](=O)[O-])c2C1=O)N1CCN(S(=O)(=O)c2ccccc2)CC1	none (no result: Sfp inh)
O=[S+]([O-])(c1ccc2c(c1)OCCO2)N1CCN([S+](=O)([O-])c2ccc(F)cc2Cl)CC1	none (no result: PLK1 PBD block, Sfp inh, BAZ2B block, HP1b chromo inh, G9a inh)
Cc1c(Cl)cccc1NC(=S)NN	none
Cc1cc(OCc2cccc(Cl)c2)c(C)cc1CN1CCOCC1	none (no result: G9a inh)
Nc1c(C(=O)N2CCOCC2)sc2nc3c(cc12)CCCC3	G9a inh inconclusive
CN(C)c1ccc(C(C(=O)NCC2CCCO2)N(C(=O)c2snc(C(N)=O)c2N)c2ccc3c(c2)OCO3)cc1 (stereo not given)	JMJD2A Tudor inh inconclusive, BAZ2B block inconclusive, G9a inh 40µM
FC(F)(F)c1cccc(OCCN2CCN(Cc3ccccc3)CC2)c1	JMJD2A Tudor inh 0.891µM, Sfp inh 35.5µM, BAZ2B block 50.1µM, HP1b chromo inh inconclusive, G9a inh 11.2µM
CCCNC(=O)c1c(O)c2c([nH]c1=O)CCCC2	PLK1 PBD block inconclusive
Cc1nc(N2CCCC2)c2c(C(=O)Nc3ccc(Br)cc3F)c(C)oc2n1	none (no result: PLK1 PBD block, Sfp inh)
c1ccc(CSc2ccc(-c3cccs3)nn2)nc1	PLK1 PBD block inconclusive, G9a inh 16µM
O=C(c1ccc(Cl)cc1)c1c[nH]c(C(=O)NNc2ccccc2)c1	G9a inh 20µM
CC1=C(C#N)C(c2cn(-c3ccccc3)nc2-c2cccs2)C(C#N)=C(C)N1	none
CCCCNC(=S)NCCCN(Cc1ccc(Cl)c(Cl)c1)c1ccc(Br)cn1	none (no result: PLK1 PBD block, Sfp inh, BAZ2B block, HP1b chromo inh, G9a inh)
COC(=O)c1ccc(CN2CCN(CC(C)C)C(CCO)C2)cc1 (stereo not given)	none (no result: G9a inh)
O=C1C2C3CCCC3=C3CCCC3C2C(=O)N1c1ccccc1 (stereo not given)	G9a inh 20µM
Cc1ccccc1-n1c(=O)cc(N2CCN(Cc3ccccc3)CC2)[nH]c1=O	Sfp inh inconclusive, G9a inh 56µM
COc1ccccc1N1CCN(Cc2cc3c(cc2[N+](=O)[O-])OCO3)CC1	JMJD2A Tudor inh inconclusive, BAZ2B block inconclusive, G9a inh inconclusive
COc1ccccc1N1CCN(/N=C/C=C\c2ccco2)CC1	JMJD2A Tudor inh 56µM, Sfp inh 79µM, BAZ2B block 50µM, G9a inh 35µM
O=C(NNC(=O)c1ccc(-n2cncn2)c([N+](=O)[O-])c1)c1cccc(Cl)c1	none (no result: Sfp inh)
CC(C)(C)n1cnc2cc(NC(=O)c3cccs3)ccc21	G9a inh 40µM
COc1cc(CNCc2cccnc2)ccc1OCc1ccccc1	none
COc1ccccc1Nc1nc(-c2sc(NC(=O)c3ccccc3)nc2C)cs1	JMJD2A Tudor inh inconclusive, PLK1 PBD block inconclusive, G9a inh inconclusive
COc1ccc(CN2CCCC(C(=O)N3CCCCC3)C2)c(OC)c1 (stereo not given)	JMJD2A Tudor inh inconclusive, PLK1 PBD block 30µM (no result: G9a inh)
CCN(CC)S(=O)(=O)c1cc(NC(=O)C(C)N2CCc3ccccc32)ccc1C (stereo not given)	JMJD2A Tudor inh inconclusive, G9a inh 25µM (no result: BAZ2B block)
COc1ccccc1NCc1cccn1-c1nnc(N2CCOCC2)s1	none (no result: PLK1 PBD block, Sfp inh)
COc1ccc(CC(=O)N2CCN(c3ccccc3)CC2)cc1	none
COc1ccc(Oc2ncc3nc(CCc4ccccc4)c(=O)n(C)c3n2)cc1	none (no result: JMJD2A Tudor inh, PLK1 PBD block, BAZ2B block, HP1b chromo inh)
C=CCn1c(C)cc(C(=O)CSc2nc3ccccc3c(=O)[nH]2)c1C	PLK1 PBD block 12µM, Sfp inh inconclusive, BAZ2B block inconclusive, G9a inh 50µM
CCOC(=O)c1c(NC(=O)C(C)Oc2ccc(Cl)c(C)c2)sc2c1CCCC2 (stereo not given)	G9a inh 3.16µM (no result: PLK1 PBD block, Sfp inh)
C/C=C\C1=CCCC1Nc1ncnc2ccc(-c3c(C)noc3C)cc12 (stereo not given)	JMJD2A Tudor inh inconclusive (no result: PLK1 PBD block, BAZ2B block, HP1b chromo inh, G9a inh)
CC(C)C(CCNC1CCN(C)CC1)c1ccc(Cl)cc1 (stereo not given)	JMJD2A Tudor inh 56µM, G9a inh inconclusive
CCOCCCNC(=S)N1CCCN(c2nc3c(C)c(C)ccc3cc2C#N)CC1	none
O=C(NN=C1C2CC3CC1CC(Cl)(C3)C2)c1cccs1	none
Cc1cc(CN2CCCC(C(=O)Nc3cccc(-n4cccn4)c3)C2)cc(C)c1O (stereo not given)	PLK1 PBD block inconclusive, G9a inh inconclusive
